Source: PubChem BioAssay (National Center for Advancing Translational Sciences (NCATS))
NS1 function inh = inhibitors of influenza NS1 protein function; Potency, µM (titrated, usually from 46.1 µM); hit rate 0.4% among 270,000; AID 2326; calls by dose curve; also: actives are rising curves; nearly all actives have a fitted effect of over 50% in size
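Recovery from NS1-induced slow growth read by OD600 in budding yeast switched to galactose assay medium (pH 6.0, -URA) at 1:100 dilution. Compound 23 nl per well; the matching strain lacking NS1 serves as control.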
Cruzain noTriton = blocks cruzain activity in detergent-free assay; P25779; hit rate 2.3% among 200,000; purified cruzain, Z-FR-AMC fluorescence, no detergent; Potency, µM, usual class: inhibitors; also: nearly all actives have a fitted effect of over 40% in size
Target sequence (P25779 123-467 limits assumed): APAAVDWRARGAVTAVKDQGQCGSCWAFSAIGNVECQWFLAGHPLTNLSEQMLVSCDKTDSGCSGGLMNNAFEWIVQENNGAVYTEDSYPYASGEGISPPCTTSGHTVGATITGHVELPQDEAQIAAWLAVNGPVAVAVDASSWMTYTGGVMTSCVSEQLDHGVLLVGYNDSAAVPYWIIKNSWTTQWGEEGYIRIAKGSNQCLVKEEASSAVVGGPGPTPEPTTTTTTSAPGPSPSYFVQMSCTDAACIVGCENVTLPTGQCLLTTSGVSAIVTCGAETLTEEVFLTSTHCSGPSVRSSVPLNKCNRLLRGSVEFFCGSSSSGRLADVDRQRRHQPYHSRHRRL
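Purified cruzain at 1.5 nM, pre-incubated 15 min with compound at room temperature in 100 mM sodium acetate pH 5.5, 5 mM DTT, 0.00005% Triton X-100. Reaction started with 2 uM Z-FR-AMC; AMC fluorescence increase over 60 s gives rate.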
Cruzain Triton = cruzain (T. cruzi) inhibition with detergent; hit rate 0.43% among 200,000; Potency, µM, hits mostly inhibitors; purified cruzain, Z-FR-AMC fluorescence, 0.01% Triton; also: nearly all actives have a fitted effect of over 40% in size
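Read-out: AMC fluorescence (360 nm excitation, 450 nm emission), four reads over 2 min, first-to-third difference used. Conditions: cruzain 1.5 nM, Z-FR-AMC 2 uM, pH 5.5 acetate, 5 mM DTT, 0.01% Triton X-100.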
A number is an active result; – = inactive; ? = inconclusive; · = no result given. Shown is part of a subset that was picked to be rich in hits. Unless noted, calls follow the shape of the dose curve; as a rule, active = well fitted curve in the direction sought with a large enough effect; inconclusive = small, poorly fitted or top-dose-only effect, or another doubt; inactive = no such curve, though single readings can be large; an effect the other way counts as inactive or inconclusive.

SMILES	NS1 function inh	Cruzain noTriton	Cruzain Triton
Cc1sc(NC(=O)CSc2nnc(COc3ccc(Cl)cc3)n2C)c(C#N)c1C	–	25.1µM	–
COc1ccccc1/C=C(/CC(=O)NCc1ccc2c(c1)OCO2)c1nc2ccccc2s1	–	16µM	–
COc1ccc(C)cc1NC(=O)C(Sc1nnc(Nc2cc(C)ccc2OC)s1)c1ccccc1 (stereo not given)	?	?	–
c1ccc(-c2cccc(N3CC[C@@]4(CCCNC4)C3)c2)cc1	·	–	–
CC(Cc1ccccn1)NC(=O)c1ccc(OC2CCN(Cc3ccccn3)CC2)cc1 (stereo not given)	–	·	·
CC(C)(CC(=O)O)Cc1nc(-c2ccc(Cl)cc2)no1	–	–	–
COc1ccc(-c2noc(-c3ccc(N4CCC(C)CC4)c([N+](=O)[O-])c3)n2)cc1OC	·	20µM	–
O=C(Nc1ccc(OC(F)(F)C(F)F)c(NC(=O)c2cccc(F)c2)c1)c1cccc(F)c1	–	–	–
O=C(Cn1c(=O)c2ccccc2n(CC(=O)Nc2ccccc2F)c1=O)NCCc1ccccc1	·	–	–
Cc1c(C)n(Cc2ccc(F)cc2)c2ccc(C(=O)Nc3ccc(Cl)cc3)cc12	·	25µM	–
NC(=NC(=O)c1cccc(C(F)(F)F)c1)c1ccc(C(F)(F)F)cn1	–	·	·
OCCNc1nc(Nc2ccccc2)nc(Nc2ccccc2)n1	–	–	–
O=C(O)CN1C(=O)C2C3CC(C2C1=O)C1C(c2ccccc2)c2sc(=O)[nH]c2SC31 (stereo not given)	–	–	–
Cc1cccc(NC(=O)c2ccc(N3CCCCC3)c([N+](=O)[O-])c2)n1	–	–	–
Cc1ccc(S(=O)(=O)NC(CC(N)=O)C(=O)O)cc1 (stereo not given)	–	–	–
O=C(CCN1C(=O)/C(=C/C=C/c2ccccc2)SC1=S)Nc1nc2ccccc2s1	–	7.94µM	–
CSC1=NCCN1C(=O)c1ccc(C)cc1	–	·	·
COc1ccc(NCc2cc3cc4c(cc3n(CC(=O)Nc3ccc(C)c(C)c3)c2=O)OCO4)cc1	·	15.8µM	–
Oc1ccc(-c2nc3ccccc3s2)c(O)c1	–	·	·
COCCN1C=C(C(=O)OC)C(c2cc(Br)c(OC)c(OC)c2)C(C(=O)OC)=C1	–	?	22µM
Cc1cccc(C)c1Nc1nnc(SCc2nc3ccccc3s2)s1	–	32µM	–
CCc1ccc2[nH]c(=O)c(CN(Cc3ccc(OC)cc3)Cc3nnnn3CCOC)cc2c1	–	?	–
COc1ccc(/C=C(/CC(=O)Nc2ccccc2)c2nc3ccccc3s2)cc1	–	?	–
COc1ccccc1CNC(=O)c1ccc2c(c1)N(Cc1cccc(Cl)c1)C(=O)c1ccccc1S2(=O)=O	·	?	–
COc1cc(Nc2nc(SCC(=O)c3ccc(Cl)c(Cl)c3)nc3ccccc23)cc(OC)c1	·	6.3µM	–
SMILES	NS1 function inh	Cruzain noTriton	Cruzain Triton
Cn1nc(C(F)(F)F)c(-c2ccccc2)c1NC(=O)c1nccnc1C(=O)O	–	·	·
COc1ccc(C(=O)ON=C2C=C(C)C(=O)C(C)=C2)cc1	–	·	·
O=C(Nc1ccc(F)c(Cl)c1)Nc1ccc(Cl)cn1	–	·	·
CCc1ccc(N2CC(C)Cn3c2nc2c3c(=O)n(CCN3CCOCC3)c(=O)n2C)cc1 (stereo not given)	?	–	–
CCCCCCNC(=O)c1cccc(-c2ccc(C)c3ccccc23)n1	–	–	–
S=C(Nc1ccc(Cl)cc1)c1nc2ccccc2[nH]1	–	–	–
Cc1cnccc1NC(=O)c1cccs1	–	·	·
CCOCCCNC(=O)c1ccc2c(c1)N(Cc1ccccc1)C(=O)CS2=O (stereo not given)	–	–	–
COC(=O)CCC(=O)NC(=S)Nc1sc(C)c(C)c1C(N)=O	–	?	–
COc1ccc(-c2noc(-c3ccc(N4CCOCC4)c([N+](=O)[O-])c3)n2)cc1OC	·	–	–
COc1ccc(OC)c(N=c2ssnc2Cl)c1	–	?	–
Cc1nn(Cc2ccc(C(=O)N3CCN(C(=O)c4ccco4)CC3)o2)c(C)c1[N+](=O)[O-]	–	·	·
CCc1ccc(C(=O)Nc2ccc(C)c(NS(C)(=O)=O)c2)cc1	–	·	·
COc1ccc(-n2c(C)cc(-c3csc(NC(=O)c4ccc(S(=O)(=O)N(C)C)cc4)n3)c2C)cc1	–	10µM	–
O=C(NCc1ccccc1Cl)c1cc2c(s1)-c1ccccc1SC2	·	25.1µM	–
Cc1cc(NC(=O)C(Cl)c2ccccc2)no1 (stereo not given)	–	·	·
O=C(N/N=C/c1cn(-c2ccccc2)nc1-c1cc2ccccc2o1)c1c[nH]c2ccccc12	–	·	·
Cc1oc(/N=C/c2cccc([N+](=O)[O-])c2)c(C#N)c1C	–	·	·
C=CCn1c(SCC(=O)NCc2ccco2)nc2sc3c(c2c1=O)CCCC3	–	–	–
COC(=O)C1=Nc2ccccc2/C1=C\c1c(O)n(-c2ccc(OC)cc2)c(=O)[nH]c1=O	–	–	–
CCN(C(=O)CN1C(=O)/C(=C/c2ccccc2)SC1=S)C1CCS(=O)(=O)C1 (stereo not given)	–	·	·
CCOc1ccc(Nc2nc(-c3sc(N)nc3C)cs2)cc1	–	·	·
CC1(c2cc([N+](=O)[O-])cc([N+](=O)[O-])c2)CC(C)(C)N(C(=O)c2ccccc2)c2ccccc21 (stereo not given)	–	10µM	–
Cc1cc(NC(=O)COC(=O)c2oc3c(ccc4ccccc43)c2C)no1	–	20µM	–
Cc1nc2sc(C(c3cccs3)N3CCN(c4cccc(Cl)c4)CC3)c(O)n2n1 (stereo not given)	–	?	–
SMILES	NS1 function inh	Cruzain noTriton	Cruzain Triton
Cc1c(C(=O)NCC2COc3ccccc3O2)oc2ccc(S(=O)(=O)N3CCOCC3)cc12 (stereo not given)	–	–	–
O=C1OC(c2ccccc2)=NC12CC2c1ccc(Cl)cc1 (stereo not given)	–	–	–
Cc1ccc(C(=O)Nc2ccc(C(=O)/C=C/c3cccs3)cc2)cc1	–	25µM	–
CCOc1cc(/C=N/NC(N)=S)cc(Br)c1OCc1ccccc1C	–	1µM	3.16µM
CCN(CC)C(=O)CN(C#N)c1nc(OC)nc(N(C)C)n1	–	–	–
CCCCS(=O)(=O)/C=C/[C@H]1[C@H](S(=O)(=O)CCCC)[C@H]2C=C[C@@H]1C2	–	–	–
CCCCCCOC(=O)C(C#N)c1nc2ccccc2nc1N1CCCCC1 (stereo not given)	–	25µM	–
COc1ccc(Cl)cc1NC(=O)Cn1ccn(-c2cc(C)cc(C)c2)c(=O)c1=O	·	–	–
CCN(CC)S(=O)(=O)c1ccc(C(=O)OCCNC(=O)c2cccnc2)cc1	–	–	–
Cc1sc(NC(=S)NC(=O)CCc2ccccc2)c(C(N)=O)c1C	–	3.98µM	–
CCOC(=O)c1scc(-c2ccccc2)c1S(=O)(=O)Nc1cc(Cl)c(OC)cc1OC	·	?	–
CCN(CC)CCCN(Cc1cc2cc3c(cc2[nH]c1=O)OCO3)C(=S)NCc1ccco1	–	·	·
Cc1nn(C(C)C(=O)NCc2ccc(OC(C)C)cc2)c(=O)c2c1sc1ccccc12 (stereo not given)	·	–	?
CCCOc1cc(N(CC)CC)ccc1/C=C(/C#N)c1nc2ccc(C)cc2[nH]1	–	20µM	–
